This is a sample that favours compounds with a hit; in the whole collection about 9.4% have one here.
AMA1 RON2 block – AMA1-RON2 (P. falciparum) interaction inhibition; Potency, µM (highest dose often 58.2 µM), for inactives: at the highest dose activity change, negative = inhibition, usual class: inhibitors; 360,000 compounds, 0.2% hits; AlphaScreen AMA1-biotinylated RON2 peptide binding;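 also: 0% = vehicle wells and -100% = peptide control; nearly all actives have a fitted effect of over 45% in size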
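AMA1 (3D7) with his tag at 25 nM final met compounds first, then biotinylated RON2 peptide at 25 nM; detection used donor plus acceptor beads, 10 µg/mL apiece, read by AlphaScreen after 30 min at room temperature.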
Pf growth 48h – inhibits P. falciparum growth in the first generation, 48 h. AID 504832. P. falciparum luciferase growth in erythrocytes, 48 h. Potency, µM (highest dose often 28.7 µM), inactives show at the top dose activity change, negative = inhibition, actives largely listed as inhibitors. 310,000 compounds, 5.9% hits; also: % is scaled to controls: 0 for no effect and ±100 for the full control effect
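Erythrocytes infected with P. falciparum carrying an integrated firefly luciferase reporter (2% hematocrit, 0.1% parasitemia final) were exposed to compounds in RPMI 1640 with 0.5% Albumax at 37 C, 5% CO2. Growth inhibition was scored as reduced luminescence.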
SARS PLpro yeast – inhibitors of SARS-CoV papain-like protease in yeast. S. cerevisiae expressing SARS-CoV PLpro, growth rescue. Potency, µM (doses to about 32.9 µM), for the others: at the highest dose activity, positive = growth rescue, most hits filed as activators. 330,000 compounds, 0.19% hits. AID 485353; calls by dose curve; also: 0% is about no effect; nearly all actives have a fitted effect of over 55% in size
Pf growth 96h – P. falciparum growth inhibition at 96 hours; AID 504834; 320,000 compounds, 6.9% hits; P. falciparum luciferase reporter growth, 96 h; Potency, µM (doses to about 28.7 µM), inactives show at the top dose activity change, negative = inhibition, hits mostly inhibitors; also: % is scaled to controls: 0 for no effect and ±100 for the full control effect
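Compounds incubated with erythrocytes infected by luciferase-expressing P. falciparum (2% hematocrit, 0.05% parasitemia final) for 96 hours, 37 C in 5% CO2. Growth inhibition scored as decreased luciferase luminescence.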
Active calls of the source: *; ? = inconclusive; · = not tested or not shown; [ ] = remark or other dose. Unless noted, calls follow the shape of the dose curve; as a rule, active = well fitted curve in the direction sought with a large enough effect; inconclusive = small, poorly fitted or top-dose-only effect, or another doubt; inactive = no such curve, though single readings can be large; an effect the other way counts as inactive or inconclusive. Potency is read from the fitted curve at half-maximal effect.

SMILES	AMA1 RON2 block	Pf growth 48h	SARS PLpro yeast	Pf growth 96h
COc1ccc(OC)c(COC(=O)c2cc([N+](=O)[O-])ccc2N2CCOCC2)c1	8%	4.7µM*	17%	2.9µM*
CNc1c(NC(=O)COc2ccc(Cl)cc2)c(=O)oc2ccccc12	22%	10µM*	-4%	?
CCCCn1c(=N)n(CC(O)c2ccccc2)c2ccccc21 (configuration not stated)	-12%	2.1µM*	1%	13µM*
COCc1nnc(NC(=O)CC(C)C)s1	18%	3%	-2%	?
CCC(C)c1ccc(NC(=O)CN(C)CC(=O)Nc2cccc(OC)c2)cc1 (configuration not stated)	-4%	12µM*	-20%	?
CC(C)CC(=O)NCc1ccc2[nH]c3c(c2c1)CCCC3	0%	23%	-4%	4%
CC(C)Nc1cc(C(F)(F)F)nc(-c2ccccn2)n1	14%	5.2µM*	-6%	4.1µM*
CCn1c(CNC(=O)c2cccs2)nnc1SCC(=O)Nc1cc(Cl)ccc1C	6%	?	4%	?
COc1ccc(-n2nnc3c(SCC(=O)Nc4ccc5c(c4)OCCO5)ncnc32)cc1	·	8%	-8%	·
CCCN(CCC)C(=O)C1CCCN1S(=O)(=O)c1cccc2nsnc12 (configuration not stated)	6%	5%	-2%	?
CC(=O)c1ccc(-c2cnc3c(NC=O)cc(-c4ccc(S(C)(=O)=O)cc4)cn23)cc1	28%	·	·	·
Cc1nc(C)c(-c2ccc(SCc3ccc(Cl)cc3)nn2)s1	-11%	12%	-33%	1%
CCc1cc(=O)oc2cc(C)cc(OC(C)C(=O)NCCCn3ccnc3)c12 (configuration not stated)	-2%	10µM*	4%	?
O=C(NCCS(=O)c1ccc(Cl)cc1)c1cccc(Cl)c1 (configuration not stated)	-13%	?	1%	0%
O=C(N/N=C/c1c(O)ccc2ccccc12)c1ccc(Br)o1	6%	?	12%	3%
CCCCn1c(-c2cccc(Br)c2)nc2cc3[nH]c(=O)c(C(C)C)nc3cc21	15%	?	-6%	6.6µM*
S=C(NC1CCCCC1)NN(c1ccccc1)c1ccccc1	5%	12µM*	-31%	2.9µM*
NC(=O)c1ccc2nc(NC(=O)c3ccc(N)cc3)sc2c1	11%	81%	3%	12µM*
O=C(Nc1ccccc1Sc1ccccc1)c1ccc(F)cc1	41%	10%	-29%	66%
CCOC(=O)c1cnc(-n2nc(C)cc2C)nc1NCc1ccccc1	21%	1.7µM*	-11%	15%
O=C(CN1C(=O)c2ccccc2C1=O)Nc1nccs1	22%	19%	-1%	8%
C=CCc1c(C)[nH]c2ccc(C)cc2c1=O	0%	1.5µM*	-5%	·
COc1cccc(-n2nc(-c3ccnn3-c3ccc(F)cc3)c(=O)n(C)c2=O)c1	-1%	·	18%	12µM*
COc1ccc(NC(=O)Nc2ccccc2SC)cc1	-4%	239%	-2%	5.9µM*
CCC(=O)N1CCc2cc(Br)cc(S(=O)(=O)NCc3ccco3)c21	0%	?	-5%	?
COc1ccc(C(=O)Nc2nncs2)cc1S(=O)(=O)N1CC(c2ccccc2)CC1=O (configuration not stated)	-3%	·	-3%	?
COc1ccc(CNC(=S)Nc2ccccc2-c2ccccc2)cc1	·	?	-11%	8.3µM*
CCN1CCN(CCNC(=O)c2ccc3c(c2)N(Cc2cccc(Cl)c2)C(=O)c2ccccc2S3=O)CC1 (configuration not stated)	-2%	12µM*	2%	?

Screening results as filed in PubChem.
